In all, about 1,500 compounds were measured (“Inhibition index”: median about 0.17, highest 2% from about 1.3 on). Many of the other results were omitted from the sample, so the highest values are more common in it than they were.

The test system of this experiment is SARS-CoV-2. The experiment is described as follows: Inhibition of cell viability relative to arbidol control (inhibition index > 1 indicates higher activity) measured by fluorescence (OD590nm) in Vero E6 cells infected with SARS-CoV-2 (strain BavPat1) at MOI 0.002 after 72hrs. It counts as functional, Chlorocebus sabaeus, Vero C1008.
For the molecule `C[C@]12CCC3=C4CCC(=O)C=C4CC[C@H]3[C@@H]1CC[C@@]2(O)CC#N` [DIENOGEST], the Inhibition index was 0.1822.

On to `CCC(=O)OC(OP(=O)(CCCCc1ccccc1)CC(=O)N1C[C@H](C2CCCCC2)C[C@H]1C(=O)O)C(C)C` (some centres not stated), for which the Inhibition index was 1.038.

Regarding `CC[C@H]1OC(=O)[C@H](C)[C@@H](O[C@H]2C[C@@](C)(OC)[C@@H](O)[C@H](C)O2)[C@H](C)[C@@H](O[C@@H]2O[C@H](C)C[C@H](N(C)C)[C@H]2O)[C@](C)(O)C[C@@H](C)[C@@H]2N[C@@H](COCCOC)O[C@H]([C@H]2C)[C@]1(C)O` [DIRITHROMYCIN], the Inhibition index amounted to 0.105.

`O=C(NC1CCN(CCCCC2(C(=O)NCC(F)(F)F)c3ccccc3-c3ccccc32)CC1)c1ccccc1-c1ccc(C(F)(F)F)cc1` [LOMITAPIDE] registered an Inhibition index of -0.295.

In turn, `CCC1(c2cccc(O)c2)CCCCN(C)C1.Cl` (stereo not drawn) [MEPTAZINOL HYDROCHLORIDE] gave an Inhibition index of 1.137.

`CN(C)CCCN1c2ccccc2[S+]([O-])c2ccc(Cl)cc21` (configuration not stated) [CHLOROPROMAZINE SULFOXIDE] gave an Inhibition index of 0.938.

`C=CC[C@]1(O)CC[C@H]2[C@@H]3CCC4=CC(=O)CCC4=C3C=C[C@@]21C` [ALTRENOGEST] had an Inhibition index of 0.8504.

`CC1=C(/C=C/C(C)=C/C=C/C(C)=C/C(=O)O)C(C)(C)CCC1` [TRETINOIN] gave an Inhibition index of 0.999.

`CCC(=O)O[C@]1(C(=O)SCF)[C@H](C)C[C@H]2[C@@H]3C[C@H](F)C4=CC(=O)C=C[C@]4(C)[C@@]3(F)[C@@H](O)C[C@@]21C` [FLUTICASONE PROPIONATE] registered an Inhibition index of 0.5757.

Molecule `C[C@]12CC[C@H]3[C@@H](CCC4=CC(=O)CC[C@@]43C)[C@@H]1CC[C@@H]2C(=O)CO` [DESOXYCORTICOSTERONE] showed an Inhibition index of 0.868.

As to `Cl.N=C(N)NC(=N)NCCc1ccccc1` [PHENFORMIN HYDROCHLORIDE], the Inhibition index was determined as -0.07157.

`CC[C@H]1OC(=O)[C@H](C)[C@@H](O[C@H]2C[C@@](C)(OC)[C@@H](O)[C@H](C)O2)[C@H](C)[C@@H](O[C@@H]2O[C@H](C)C[C@H](N(C)C)[C@H]2O)[C@](C)(OC)C[C@@H](C)C(=O)[C@H](C)[C@@H](O)[C@]1(C)O` [CLARITHROMYCIN] displayed an Inhibition index of 0.8598.

In the case of `CC(C)(C(=O)O)c1ccc(C(O)CCCN2CCC(C(O)(c3ccccc3)c3ccccc3)CC2)cc1.Cl` (stereo not drawn) [FEXOFENADINE HYDROCHLORIDE], the Inhibition index is listed as 0.6767.

`CCN(CC)CC(=O)Nc1c(C)cccc1C.Cl` displayed an Inhibition index of -0.01364.

`CC[C@H]1OC(=O)[C@H](C)[C@@H](O[C@H]2C[C@@](C)(OC)[C@@H](O)[C@H](C)O2)[C@H](C)[C@@H](O[C@@H]2O[C@H](C)C[C@H](N(C)C)[C@H]2O)[C@](C)(O)C[C@@H](C)CN(C)[C@H](C)[C@@H](O)[C@]1(C)O` [AZITHROMYCIN] had an Inhibition index of 1.487.

`C#C[C@]1(O)CC[C@H]2[C@@H]3[C@H](C)CC4=C(CCC(=O)C4)[C@H]3CC[C@@]21C` [TIBOLONE] yielded an Inhibition index of 0.3794.

With `N[C@@H]1CONC1=O` [CYCLOSERINE], the Inhibition index was determined as 1.427.

In turn, `CCCCCN(CCCCC)C(=O)C(CCC(=O)[O-])NC(=O)c1ccc(Cl)c(Cl)c1.[Na+]` (configuration not stated) [LORGLUMIDE SODIUM] came in with an Inhibition index of 0.5123.

On to `Nc1cccc2c1C(=O)N(C1CCC(=O)NC1=O)C2=O` (configuration not stated) [POMALIDOMIDE], for which the Inhibition index came to -0.01474.

In turn, `CCOC(=O)O[C@]1(C(=O)COC(=O)CC)CC[C@H]2[C@@H]3CCC4=CC(=O)C=C[C@]4(C)[C@H]3[C@@H](O)C[C@@]21C` [PREDNICARBATE] showed an Inhibition index of 1.368.

`CCc1c(C)[nH]c2c1C(=O)C(CN1CCOCC1)CC2.Cl` (configuration not stated) [MOLINDONE HYDROCHLORIDE] returned an Inhibition index of 0.4807.

As to `CC(Cc1ccccc1)NCCC(c1ccccc1)c1ccccc1.CC(O)C(=O)O` (configuration not stated), the Inhibition index is on record as -0.1094.

As to `COCCCOc1ccnc(C[S+]([O-])c2nc3ccccc3[nH]2)c1C.[Na+]` (configuration not stated), the Inhibition index turned out to be 0.5892.

Molecule `CN(C)[C@@H]1C(O)=C(C(N)=O)C(=O)[C@@]2(O)C(O)=C3C(=O)c4c(O)cccc4[C@@](C)(O)[C@H]3C[C@@H]12.Cl` [TETRACYCLINE HYDROCHLORIDE] showed an Inhibition index of -0.0001993.

With `COc1ccc(C[C@@H]2c3cc(OC)c(OC)cc3CC[N@+]2(C)CCC(=O)OCCCCCOC(=O)CC[N@@+]2(C)CCc3cc(OC)c(OC)cc3[C@H]2Cc2ccc(OC)c(OC)c2)cc1OC.O=S(=O)([O-])c1ccccc1.O=S(=O)([O-])c1ccccc1` [CISATRACURIUM BESYLATE], the Inhibition index was 1.338.

In turn, `Nc1ccc(S(=O)(=O)[N-]c2cnc3ccccc3n2)cc1.[Na+]` [SULFAQUINOXALINE SODIUM] displayed an Inhibition index of -0.000446.

With `CN(C)CCOC(=O)C(c1ccccc1)C1(O)CCCC1.Cl` (configuration not stated) [CYCLOPENTOLATE HYDROCHLORIDE], the Inhibition index is on record as 1.136.

Molecule `Cc1cc(C2CCCCC2)n(O)c(=O)c1.NCCO` [CICLOPIROX OLAMINE] had an Inhibition index of 0.2225.

In turn, `CCCCc1oc2ccccc2c1C(=O)c1cc(I)c(OCCN(CC)CC)c(I)c1.Cl` [AMIODARONE HYDROCHLORIDE] displayed an Inhibition index of -0.1051.

The molecule `CC(=O)OCC(=O)[C@@]12N=C(C)O[C@@H]1C[C@H]1[C@@H]3CCC4=CC(=O)C=C[C@]4(C)[C@H]3[C@@H](O)C[C@@]12C` [DEFLAZACORT] came in with an Inhibition index of 0.4333.

`COc1cc2nc(N3CCN(C(=O)C4CCCO4)CC3)nc(N)c2cc1OC.Cl` (configuration not stated): the Inhibition index amounted to -0.01131.

`CCOC(=O)[C@H](CCc1ccccc1)N[C@@H](C)C(=O)N1[C@H](C(=O)O)C[C@H]2CCCC[C@@H]21` [TRANDOLAPRIL] came in with an Inhibition index of 0.1383.

The record behind these values is ChEMBL document CHEMBL4303097 (2020).
